Reference: the supplement of paper PMC10127200
Counter-ions that a name gives are not always drawn.

Key:
Test in all cases: Euclidean distance of Cell Painting phenotypic profile (signed KS, 77 features) to DMSO centroid (dimensionless distance); 5 or 10 uM (library dependent); higher = stronger phenotypic change vs DMSO (phenoactivity)
Conditions in all cases: 48 h
786-O = test system: 786-O
Procedure, shortened: (§1)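 Phenoactivity is defined as the Euclidean distance from a compound profile to the median vehicle profile. Each profile comprised 77 Harmony features, scored as signed Kolmogorov-Smirnov statistics versus same-plate vehicle wells, then plate-position corrected, correlation-weighted and replicate-averaged at the top dose. Five cancer lines and one healthy fibroblast line were exposed to library compounds for 48 h at 10 or 5 uM (0.1% DMSO final).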

A549 = test system: A549
Procedure, shortened: as §1

DU145 = test system: DU145
Procedure, shortened: as §1

FB = test system: FB
Procedure, shortened: as §1

HEPG2 = test system: HEPG2
Procedure, shortened: as §1

OVCAR4 = test system: OVCAR4
Procedure, shortened: as §1

SMILES	Euclidean distance (786-O)	Euclidean distance (A549)	Euclidean distance (DU145)	Euclidean distance (FB)	Euclidean distance (HEPG2)	Euclidean distance (OVCAR4)
COC(=O)C1=CO[C@@H](O[C@@H]2O[C@H](CO)[C@@H](O)[C@H](O)[C@H]2O)[C@@H]2[C@@H](C)[C@@H](O)C[C@H]12 [Loganin]	0.879	0.804	1.02	0.781	0.691	0.971
COc1ccc([C@H]2CNC(=O)C2)cc1OC1CCCC1 [S- (+)-Rolipram]	1.12	1.46	1	0.792	1.24	1.49
N#CC(=C(/N)Sc1ccccc1N)/C(C#N)=C(\N)Sc1ccccc1N	1.54	1.18	0.907	1.57	1.81	1.48
Cc1ccc(NCCCc2ccccc2)c(N)c1	0.637	0.572	0.826	0.816	0.57	0.53
CC(C)OC(=O)C(C(=O)OC(C)C)=C1SC=CS1 [Malotilate]	1.94	1.09	0.92	1.39	1.08	1.29
C/C=C\c1ccc(O)c(OC)c1 [Isoeugenol]	0.776	0.444	1.07	0.672	0.417	0.903
CCOC(=O)[C@H](CCc1ccccc1)N[C@@H](C)C(=O)N1[C@H](C(=O)O)C[C@H]2CCCC[C@@H]21 [Trandolapril]	1.34	0.478	0.864	0.819	0.562	0.99
NC(=O)[C@@H]1CC[C@@H]2CN1C(=O)N2OS(=O)(=O)O [Avibactam sodium]	1.03	0.85	0.722	0.925	0.607	1.24
O=[N+]([O-])c1cn2c(n1)OC[C@@H](OCc1ccc(OC(F)(F)F)cc1)C2	1.49	1.06	0.837	1.12	0.872	1.03
Cc1cc(-n2c(=O)[nH]c(=O)n(C)c2=O)ccc1Oc1ccc(SC(F)(F)F)cc1 [Toltrazuril]	1.07	0.597	0.914	0.686	0.651	1.41
NC(=O)c1cccc(-c2cccc(OC(=O)NC3CCCCC3)c2)c1	0.656	0.944	0.753	0.99	1.61	1.17
N[C@@H](Cc1c[nH]c2ccc(O)cc12)C(=O)O [5-hydroxytryptophan (5-HTP)]	1.11	0.965	0.903	0.927	0.404	0.744
CCC(=O)N1CC[C@H](Nc2ncnc3c2CN(c2cnc(OC)c(C(F)(F)F)c2)CC3)C1 [leniolisib(CDZ 173)]	1.06	1.1	1.67	1.76	0.969	1.59
CO[C@H]1C[C@@H]2CC[C@@H](C)[C@@](O)(O2)C(=O)C(=O)N2CCCC[C@H]2C(=O)O[C@H]([C@H](C)C[C@@H]2CC[C@@H](O)[C@H](OC)C2)CC(=O)[C@H](C)/C=C(\C)[C@@H](O)[C@@H](OC)C(=O)[C@H](C)C[C@H](C)/C=C/C=C/C=C/1C [Rapamycin (Sirolimus)]	2.74	1.97	1.21	3.07	1.86	2.1
CCCCCN(C)CCC(O)(P(=O)(O)O)P(=O)(O)O [Ibandronate sodium]	1.42	1.09	0.856	1.59	1.38	1.49
NS(=O)(=O)c1cc2c(cc1Cl)N=CNS2(=O)=O [Chlorothiazide]	1.21	0.957	1.22	1.35	0.662	0.734
C[C@H](Cn1cnc2c(N)ncnc21)OCP(=O)(O)O [Tenofovir]	1.59	1.45	0.705	0.924	1.26	1.07
CCN(CC)C(=O)C1(c2ccccc2)CC1CN (centres undefined) [Milnacipran HCl]	1.2	1.04	0.974	1.14	0.468	0.854
CC(C)NCC(O)c1ccc(O)c(O)c1 (centres undefined) [Isoproterenol sulfate dihydrate]	1.03	0.632	2.58	1.23	0.763	0.894
CN(C)Cc1ccc(S(=O)(=O)n2ccc(/C=C/C(=O)NO)c2)cc1 [Resminostat]	2.67	2.99	2.58	3.52	2.9	2.81
C[C@H](CCC(=O)O)[C@H]1CC[C@H]2[C@@H]3[C@H](O)C[C@@H]4C[C@H](O)CC[C@]4(C)[C@H]3CC[C@]12C [Chenodeoxycholic Acid]	0.805	0.691	0.826	0.881	0.737	1.08
CC(C)(C)c1cc(NC(=O)Nc2ccc(-c3cn4c(n3)sc3cc(OCCN5CCOCC5)ccc34)cc2)no1 [Quizartinib (AC220)]	3.28	2.67	1.42	1.43	2.93	1.37
Cc1ccccc1N1C(=O)c2cc(S(N)(=O)=O)c(Cl)cc2NC1C (centres undefined) [Metolazone]	1.06	0.914	1.26	0.909	0.715	1.05
Cc1cc(O)c2c(c1)C(=O)c1cccc(O)c1C2=O [Chrysophanic Acid]	1.36	0.646	1.3	1.64	1.34	1.43
OC[C@@H](O)CN1CCN(c2ccccc2)CC1 [Levodropropizine]	1.23	1.05	0.896	1.17	0.732	1.12
CCc1ccc(N(CC(C)C)S(=O)(=O)c2ccc(OCC3CCOCC3)c(CO)c2)cc1	1.56	1.56	1.9	1.05	0.857	1.66
COC(=O)C1=CO[C@@H](O[C@@H]2O[C@H](CO)[C@@H](O)[C@H](O)[C@H]2O)[C@@H]2C(CO)=CC[C@H]12 [Geniposide]	0.724	0.87	1.03	0.949	0.616	1.23
C#CCN(C)CCCOc1ccc(Cl)cc1Cl [Clorgyline HCl]	0.821	0.714	0.727	1.14	0.806	0.745
CCCCCCCCCCC[C@@H](C[C@@H]1OC(=O)[C@H]1CCCCCC)OC(=O)[C@H](CC(C)C)NC=O [Orlistat]	1.47	1.11	0.901	1.42	1.12	0.935
